# Data from the supplement of paper PMC9942566.
# ± gives the standard deviation of the averaged measurements.
# System: Serratia marcescens K904 PosmB-luxCDABE reporter (pMQ747)
# Assay: PosmB-lux reporter fold induction (RLU/OD600 relative to no-compound control), highest over Biolog concentrations; higher = stronger reporter activation
# Conditions: ΔrcsB mutant CMS5177; 4 h
# Method: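 Serratia marcescens K904 (wild type) or its isogenic ΔrcsB mutant, carrying the Rcs-dependent PosmB-luxCDABE reporter plasmid pMQ747, was grown in LB at OD600 0.1 in Biolog Phenotype MicroArray plates PM11-20 for 4 h at 30-32°C. Each compound is present at 3-4 proprietary concentrations (not stated); per the Fig. S1 legend the value given is the highest fold over those wells. Three independent trials.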
row,SMILES,PosmB-lux reporter fold induction
1,"C[C@@H]1NC(=O)[C@@H](N)CNC(=O)[C@H](C2CCNC(=N)N2)NC(=O)/C(=C/NC(N)=O)NC(=O)[C@H](CNC(=O)CC(N)CCCN)NC1=O.N=C1NCC[C@H]([C@@H]2NC(=O)/C(=C/NC(N)=O)NC(=O)[C@H](CNC(=O)C[C@@H](N)CCCN)NC(=O)[C@H](CO)NC(=O)[C@@H](N)CNC2=O)N1 [Capreomycin] (Biolog plate: PM11, well positions: D1-4)",1.09 ± 0.081
2,"Cc1onc(-c2ccccc2)c1C(=O)N[C@@H]1C(=O)N2[C@@H]1SC(C)(C)[C@@H]2C(=O)O [Oxacillin] (Biolog plate: PM12, well positions: B1-4)",1.31 ± 0.52
3,"O=C(O)CN(CCN(CC(=O)O)CC(=O)O)CC(=O)O (Biolog plate: PM15, well positions: B5-8)",1.22 ± 0.17
4,"[Na+].[Na+].[O]=[W](=[O])([O-])[O-] [sodium tungstate] (Biolog plate: PM17, well positions: E9-12)",0.99 ± 0.14
5,"Cc1onc(-c2ccccc2Cl)c1C(=O)N[C@@H]1C(=O)N2[C@@H]1SC(C)(C)[C@@H]2C(=O)O [Cloxacillin] (Biolog plate: PM11, well positions: B5-8)",1.06 ± 0.1
6,"CC(C(=O)O)c1cccc(C(=O)c2ccccc2)c1 (stereo not given) [ketoprofen (an NSAID)] (Biolog plate: PM18, well positions: A2-4)",1 ± 0.37
7,"Nc1ccc(S(=O)(=O)Nc2nccs2)cc1 [Sulfathiazole] (Biolog plate: PM12, well positions: F5-8)",1.89 ± 0.35
8,"CO/N=C(\C(=O)N[C@@H]1C(=O)N2C(C(=O)O)=C(COC(C)=O)CS[C@H]12)c1csc(N)n1 [cefotaxime] (Biolog plate: PM16, well positions: A2-4)",1.11 ± 0.047
9,"Nc1c2ccccc2nc2ccccc12 [9-Aminoacridine] (Biolog plate: PM14, well positions: B1-4)",1.19 ± 0.19
10,"COc1ccc(C[C@H](N)C(=O)N[C@H]2[C@@H](O)[C@H](n3cnc4c(N(C)C)ncnc43)O[C@@H]2CO)cc1 [Puromycin] (Biolog plate: PM15, well positions: F9-12)",3.56 ± 1.7
11,"CN(C)CCCN1c2ccccc2Sc2ccc(Cl)cc21 [chlorpromazine] (Biolog plate: PM17, well positions: D9-12)",1.63 ± 0.49
12,"CN(C)c1ccc(C(=C2C=CC(=[N+](C)C)C=C2)c2ccc(N(C)C)cc2)cc1 [crystal violet] (Biolog plate: PM20, well positions: E1-4)",1.24 ± 0.17
13,"O=C(O)/C=C/c1ccccc1 [cinnamic acid] (Biolog plate: PM19, well positions: C9-12)",1.17 ± 0.32
14,"CCn1cc(C(=O)O)c(=O)c2ccc(C)nc21 [Nalidixic Acid] (Biolog plate: PM11, well positions: E9-12)",8.63 ± 3.1
15,"CO/N=C(\C(=O)N[C@@H]1C(=O)N2C(C(=O)O)=C(CSc3nc(=O)c(O)nn3C)CS[C@H]12)c1csc(N)n1 [Ceftriaxone] (Biolog plate: PM11, well positions: G1-4)",1.12 ± 0.14
16,"CO[C@@H]1[C@@H](OC(N)=O)[C@@H](O)[C@H](Oc2ccc3c(O)c(NC(=O)c4ccc(O)c(CC=C(C)C)c4)c(=O)oc3c2C)OC1(C)C [Novobiocin] (Biolog plate: PM12, well positions: D9-12)",2.74 ± 1.3
17,"OB(O)O [Boric acid] (Biolog plate: PM14, well positions: C1-4)",23.8 ± 12
18,"CC1(C)S[C@@H]2[C@H](NC(=O)[C@H](N)c3ccc(O)cc3)C(=O)N2[C@H]1C(=O)O [Amoxicillin] (Biolog plate: PM11, well positions: B1-4)",0.968 ± 0.11

row,SMILES,PosmB-lux reporter fold induction
1,"NO [hydroxylamine] (Biolog plate: PM19, well positions: G9-12)",1.39 ± 0.47
2,"CN(C)CCC=C1c2ccccc2CCc2ccccc21 [amitriptyline] (Biolog plate: PM20, well positions: A2-4)",1.16 ± 0.17
3,"Cc1cc(NS(=O)(=O)c2ccc(N)cc2)no1 [Sulfa-methoxazole] (Biolog plate: PM12, well positions: G5-8)",1.9 ± 1.2
4,"NC[C@@H]1O[C@H](O[C@H]2[C@@H](O)[C@H](O[C@@H]3[C@@H](O)[C@H](N)C[C@H](N)[C@H]3O[C@H]3O[C@H](CO)[C@@H](O)[C@H](O)[C@H]3N)O[C@@H]2CO)[C@H](N)[C@@H](O)[C@@H]1O [Paromomycin] (Biolog plate: PM12, well positions: C1-4)",1.42 ± 0.79
5,"CCN1CCN(C(=O)N[C@@H](C(=O)N[C@@H]2C(=O)N3[C@@H]2SC(C)(C)[C@@H]3C(=O)O)c2ccccc2)C(=O)C1=O [Piperacillin] (Biolog plate: PM14, well positions: F5-8)",1.2 ± 0.13
6,"CCC[C@@H]1C[C@@H](C(=O)N[C@@H]([C@H]2O[C@H](SC)[C@H](O)[C@@H](O)[C@H]2O)[C@@H](C)O)N(C)C1 [Lincomycin] (Biolog plate: PM11, well positions: A9-12)",2.28 ± 0.49
7,"CN[C@@H]1[C@@H](O[C@H]2O[C@H](CO)[C@@H](N)[C@H](O)[C@H]2O)OC2C[C@@H](N)[C@@H](O[C@H]3[C@H](O)[C@@H](O)[C@H](N)C[C@@H]3N)OC2[C@@H]1O (stereo not given in full) [apramycin] (Biolog plate: PM20, well positions: A5-8)",1.48 ± 0.21
8,"Cn1nnnc1SCC1=C(C(=O)O)N2C(=O)[C@@H](NC(=O)[C@H](OC=O)c3ccccc3)[C@H]2SC1 [cefamandole nafate] (Biolog plate: PM17, well positions: G5-8)",1.52 ± 0.36
9,"CCCCC(CC)CNC(=N)NC(=N)NCCCCCCNC(=N)NC(=N)NCC(CC)CCCC (stereo not given) [Alexidine] (Biolog plate: PM15, well positions: E1-4)",1.92 ± 0.13
10,"CC(=O)OCC1=C(C(=O)O)N2C(=O)[C@@H](NC(=O)Cc3cccs3)[C@H]2SC1 [Cephalothin] (Biolog plate: PM11, well positions: H1-4)",1.37 ± 0.15
11,"C1COCCOCCOCCOCCOCCO1 [18-crown-6 ether] (Biolog plate: PM20, well positions: D9-12)",1.53 ± 0.55
12,"CN(C)[C@@H]1C(O)=C(C(=O)NCN2CCCC2)C(=O)[C@@]2(O)C(O)=C3C(=O)c4c(O)cccc4[C@@](C)(O)[C@H]3C[C@@H]12 [Rolitetracycline] (Biolog plate: PM13, well positions: D9-12)",1.73 ± 0.11
13,"CO[C@H]1/C=C/O[C@@]2(C)Oc3c(C)c(O)c4c(O)c(cc(O)c4c3C2=O)NC(=O)/C(C)=C\C=C\[C@H](C)[C@H](O)[C@@H](C)[C@@H](O)[C@@H](C)[C@H](OC(C)=O)[C@@H]1C [rifamycin SV] (Biolog plate: PM16, well positions: E9-12)",35.4 ± 1.7
14,"CC1=CC(=O)c2ccccc2C1=O [Menadione] (Biolog plate: PM15, well positions: G9-12)",0.917 ± 0.14
15,"[Cl-].[Cs+] [Cesium chloride] (Biolog plate: PM13, well positions: F1-4)",1.64 ± 0.47
16,"Cn1cnc([N+](=O)[O-])c1Sc1ncnc2[nH]cnc12 [azathioprine] (Biolog plate: PM18, well positions: B9-12)",0.729 ± 0.15
17,"Cc1noc(NS(=O)(=O)c2ccc(N)cc2)c1C [sulfisoxazole] (Biolog plate: PM18, well positions: C5-8)",1.5 ± 0.35
